Assay outcomes deposited in PubChem by Sanford-Burnham Center for Chemical Genomics.
An excerpt weighted towards active compounds, which were near 3% of everything screened.
SENP7 inh: blocks the human protease SENP7; Q9BQF6; 330,000 tested, 1.5% active; inhibition, % at 5 µM; recombinant SENP7, Z-RLRGG-aminoluciferin luminescence, 40 min;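 active = inhibition above about 50% at the single test dose, limit read from the data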;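 note: plate controls were DMSO with enzyme for no effect and no enzyme buffer wells for full effect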
SENP8 block-1: SENP8 protease inhibition; Q96LD8; AID 2540; 330,000 tested, 1.2% active; inhibition, % at 10 µM; purified SENP8, Z-RLRGG-aminoluciferin cleavage, luminescence; in the data active = inhibition above about 50%
PPC-1+TRAIL kill: compounds killing PPC-1 cancer cells with TRAIL present (potentiator screen, no TRAIL-free arm) | PPC-1 cells + TRAIL, ATPLite viability luminescence | cell killing (% activity), % at 4 µM or 5 µM | 220,000 tested, 0.41% active | AID 1443;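 active = cell killing above 50% in the first pass at 4 µM, then a duplicate retest at 5 µM averaging 50% or more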;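 note: plate controls were cells with TRAIL plus DMSO for no effect and medium-only wells lacking cells for full effect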
SENP6 inh: blocks the human protease SENP6. Q9GZR1. Recombinant SENP6 catalytic domain, aminoluciferin luminescence. inhibition, % at 10 µM. 330,000 tested, 1.8% active. AID 2599;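 active = inhibition above about 50% at the single tested dose, limit read from the data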;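 note: plate controls were DMSO wells with enzyme for no effect and DMSO wells lacking enzyme for full effect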
Target sequence (Q9GZR1 628-1112 limits assumed): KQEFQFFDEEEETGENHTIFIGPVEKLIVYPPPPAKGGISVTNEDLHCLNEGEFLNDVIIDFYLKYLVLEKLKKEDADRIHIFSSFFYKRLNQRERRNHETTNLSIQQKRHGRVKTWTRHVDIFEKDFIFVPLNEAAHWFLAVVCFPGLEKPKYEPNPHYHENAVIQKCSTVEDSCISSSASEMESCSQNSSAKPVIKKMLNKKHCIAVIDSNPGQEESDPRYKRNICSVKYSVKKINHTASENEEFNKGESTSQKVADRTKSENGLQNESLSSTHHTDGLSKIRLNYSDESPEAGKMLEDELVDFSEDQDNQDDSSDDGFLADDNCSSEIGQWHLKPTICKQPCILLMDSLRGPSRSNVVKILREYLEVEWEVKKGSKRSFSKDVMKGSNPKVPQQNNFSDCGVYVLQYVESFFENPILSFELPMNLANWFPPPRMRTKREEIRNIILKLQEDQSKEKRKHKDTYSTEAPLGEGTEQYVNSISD
C8 TRAIL sens: caspase-8 TRAIL sensitization | NB7+C8 cells + TRAIL, ATPlite viability luminescence | inhibition (viability loss, TRAIL sensitization), % at 10 µM | 360,000 tested, 1% active;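 active = compounds causing at least 50% loss of cell viability in the single-dose screen, relative to plate controls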
SENP8 block-2: SENP8 (human) protease inhibition; AID 602440; inhibition, % at 20 µM; recombinant SENP8, Nedd8 substrate fluorescence; 360,000 tested, 0.64% active; in the data active = inhibition mostly above about 40%, no sharp cut-off; inactive = mostly below about 27%
SENP8 confirm: confirmation of human SENP8 protease inhibitors; inhibition, % at 12.5 µM; shares compounds with SENP7 inh; 6,200 tested, 40% active; AID 488912; Recombinant SENP8, Z-RLRGG-aminoluciferin luminescence, 60 min;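 active = mean inhibition across replicates above about 50%, limit read from the data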
SENP6 confirm: human SENP6 inhibition, confirmed | shares compounds with SENP7 inh | recombinant SENP6, Z-RLRGG-aminoluciferin luminescence | inhibition, % at 12.5 µM | 6,200 tested, 58% active | AID 488915
SENP7 conf: human SENP7 inhibition, confirmed. shares compounds with SENP7 inh. 6,200 tested, 69% active. AID 488917. inhibition, % at 12.5 µM. recombinant SENP7, Z-RLRGG-aminoluciferin luminescence, 40 min
Casp3 SENP sel: selectivity test for SENP inhibitors: human caspase-3 inhibition. shares compounds with SENP7 inh. purified caspase-3, Z-DEVD-aminoluciferin luminescence, 60 min. inhibition, % at 12.5 µM. 6,200 tested, 60% active. AID 488918;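 active = mean inhibition above about 50%, limit read from the data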;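 note: plate controls were enzyme with DMSO for no effect and wells without caspase-3 for full effect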
Target sequence (P42574 28-227 limits assumed): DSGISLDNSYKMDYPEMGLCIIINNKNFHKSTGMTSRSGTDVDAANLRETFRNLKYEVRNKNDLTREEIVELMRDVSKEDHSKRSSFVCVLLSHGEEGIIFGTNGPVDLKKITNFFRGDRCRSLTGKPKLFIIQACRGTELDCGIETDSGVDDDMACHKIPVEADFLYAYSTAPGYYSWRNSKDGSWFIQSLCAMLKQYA
Luc interf: counter-screen for SENP inhibitors: luminescence interference | inhibition, % at 12.5 µM | Pre-incubated SENP8/Z-RLRGG-aminoluciferin, luciferase luminescence interference | 6,200 tested, 39% active | shares compounds with SENP7 inh;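 active = mean inhibition above about 50% when retested at one dose, limit read from the data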;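 note: plate controls were DMSO wells with completed reaction for no effect and substrate without enzyme for full effect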
Starred values were filed as active, the others as inactive; i = inactive; nt = not tested or not shown.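 Rule for the calls, unless noted: active = mean inhibition above about 50% in the one-dose retest (limit read from the data); inactive = the rest.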

SMILES	SENP7 inh	SENP8 block-1	PPC-1+TRAIL kill	SENP6 inh	C8 TRAIL sens	SENP8 block-2	SENP8 confirm	SENP6 confirm	SENP7 conf	Casp3 SENP sel	Luc interf
C/C(=N\OC(=O)c1ccccc1F)c1nccs1	78.8*	-5.7	-9.9	79.4*	4.3	15.6	60.1*	52.9*	91.6*	5.9	33.3
CCN1CCN(Cc2ccc(NC(=O)c3cc(NC(=O)c4nccnc4N)cc(OC)c3)cc2C(F)(F)F)CC1	5.1	-20.4	29.7	-6.1	12.3	-170.4	nt	nt	nt	nt	nt
COc1ccc2c(=O)c(-c3ccc4c(c3)OCO4)coc2c1	95.7*	84.2*	40.1	88.3*	57.2*	15.1	55.9*	86.8*	64.4*	76.9*	16.1
Nc1cccc2c(O)cccc12	23.4	29.9	nt	68.0*	-5.7	-391.2	7.9	23.5	10.0	8.7	1.1
COc1ccc(NC(=O)CN(c2ccc(OC)c(Cl)c2)S(=O)(=O)c2ccccc2)cc1	2.7	1.6	nt	8.8	-7.0	-1.5	nt	nt	nt	nt	nt
CCCC#Cc1ccc2c(c1)COc1c3ccccc3nn1-2	72.9*	89.2*	nt	92.0*	36.8	8.1	52.8*	69.6*	90.4*	86.4*	27.8
COc1cccc(/C=N/Nc2ccc([N+](=O)[O-])cc2)c1O	78.0*	61.5*	nt	70.2*	-13.4	-69.4	20.5	66.6*	97.8*	50.0*	5.4
Cc1cc(C)c(S(=O)(=O)c2ccccc2)c(Cl)n1	0.9	-4.1	-0.2	0.8	2.4	13.6	nt	nt	nt	nt	nt
CC(C)n1cnc2cc(NCc3ccccn3)ccc21	4.4	1.0	23.6	-1.4	-3.7	-15.8	nt	nt	nt	nt	nt
Cc1ccc2nc(-c3cccnc3SCC(=O)N3c4ccccc4CC3C)[nH]c2c1 (centres undefined)	-2.5	33.1	16.8	54.8*	3.2	-164.8	28.7	23.4	70.1*	35.8	-2.3
Cc1ccc(O)c(-c2cc(-c3ccccc3F)[nH]n2)c1	54.6*	57.0*	22.1	62.3*	10.8	22.8	65.7*	71.5*	92.4*	28.1	14.2
COc1ccc(OCC(=O)Nc2cccc(-c3nc4ccccc4o3)c2)cc1	0.2	4.9	41.7	-5.8	23.6	-12.1	nt	nt	nt	nt	nt
COc1ccc(CCNC(=O)COc2ccc(S(=O)(=O)NC3CCCCC3)cc2Cl)cc1	3.6	3.1	0.2	-19.9	-2.2	1.2	nt	nt	nt	nt	nt
CCOC(=O)CNC(=O)N1CCCC(C(=O)c2ccccc2SC)C1 (centres undefined)	-8.2	-9.1	15.8	-2.3	2.3	11.4	nt	nt	nt	nt	nt
Cc1csc(NC(=O)c2ccc(Br)s2)n1	26.5	29.7	nt	55.0*	13.9	-19.0	45.9	43.2	77.1*	47.9	26.1
O=[N+]([O-])c1ccc(-c2ccc(C=Nc3cccc4ccccc34)o2)cc1	52.2*	44.8	33.4	83.2*	-3.1	-285.2	-4.9	2.2	4.2	8.1	-1.7
O=C(NC1CC1)c1cccc(S(=O)(=O)N2CCOCC2)c1	3.5	-4.4	nt	-2.8	-15.5	11.1	nt	nt	nt	nt	nt
COc1ccc(NC(=O)n2ncc3c(C)cccc32)cc1	60.6*	72.1*	nt	74.1*	45.1	32.7	84.1*	83.1*	95.2*	63.0*	72.8*
Cc1ccc(-c2nc3cc(Cl)ccc3o2)cc1	89.9*	75.3*	-12.4	90.9*	31.4	0.2	7.2	16.6	35.1	12.9	5.9
O=C(OCC(=O)c1cccs1)c1ccccc1	85.9*	71.8*	8.5	13.0	0.2	14.1	85.1*	85.7*	97.1*	91.2*	86.0*
Cc1ccsc1/C=N\NC(=O)c1ccc2c(c1)OCO2	50.3*	13.7	29.2	49.2	47.6	10.9	36.9	34.5	72.1*	74.2*	-1.1
CCn1c(C)c(C(C)=O)cc(C#N)c1=O	79.4*	-5.4	13.6	5.0	0.4	11.4	-6.8	-1.5	-5.9	-2.8	-4.8
COc1cc(SC)ccc1C(=O)NNC(=O)c1cc(C)oc1C	97.5*	93.9*	nt	97.9*	69.1*	-4.5	97.6*	98.6*	102.6*	98.3*	92.6*
CC(NC(=O)c1ccc(NC(=O)CC2SC(N3CCCC3)=NC2=O)cc1)c1ccc(S(N)(=O)=O)cc1 (centres undefined)	13.2	-10.1	nt	-7.6	-0.4	-2.3	nt	nt	nt	nt	nt
CN(C)c1ccc(C(=O)Nc2nc3c(s2)CCCC3)cc1	98.1*	93.7*	39.1	95.4*	54.5*	-397.2	13.5	69.3*	82.2*	58.5*	38.1
SMILES	SENP7 inh	SENP8 block-1	PPC-1+TRAIL kill	SENP6 inh	C8 TRAIL sens	SENP8 block-2	SENP8 confirm	SENP6 confirm	SENP7 conf	Casp3 SENP sel	Luc interf
Fc1ccc(-c2noc(-c3ccc4c(c3)CCO4)n2)cc1	96.2*	67.5*	8.4	78.5*	43.2	4.8	23.8	53.1*	48.0	71.2*	36.5
Cn1c2ccccc2c(=O)c2ccc(-c3ccc4c(c3)OCO4)cc21	72.9*	57.8*	nt	72.3*	40.7	-460.4	36.6	52.8*	79.2*	54.9*	25.2
CNc1nc(NCC2CCCCC2)c2sccc2n1	nt	nt	nt	nt	14.0	-29.3	nt	nt	nt	nt	nt
Clc1ccc(OCc2cc(-c3ccccc3)no2)c(Cl)c1	3.0	81.5*	25.6	83.8*	43.7	5.2	9.6	17.8	17.7	48.8	0.8
Cc1cc(NC(=O)c2cccc(F)c2)ncc1NC(=O)c1ccco1	93.4*	81.8*	13.2	94.1*	10.6	19.4	87.3*	87.1*	98.8*	94.9*	88.4*
CCOC(=O)C1=CCN(S(=O)(=O)c2ccccc2Cl)C1c1cccc(Cl)c1 (centres undefined)	nt	nt	nt	nt	12.2	14.2	nt	nt	nt	nt	nt
CCOc1ccc(NC(=O)CN(C)C(=O)CCN2C(=O)C3CC=CCC3C2=O)cc1OCC (centres undefined)	8.4	-2.0	nt	-3.9	-17.8	4.7	nt	nt	nt	nt	nt
O=[N+]([O-])c1ccc(CSc2nc3ccccc3o2)cc1	24.4	15.6	-2.6	52.2*	-1.0	21.3	52.8*	53.6*	65.6*	35.7	32.0
Cc1cnc(NC(=O)CCNC(=O)c2ccccc2Cl)s1	-2.9	-7.9	1.8	3.7	-6.1	6.5	nt	nt	nt	nt	nt
COc1ccccc1C(=O)Nc1ccc2c(c1)OCCO2	43.0	16.0	36.8	53.1*	33.7	13.1	31.5	30.2	70.6*	69.2*	52.2*
O=C(O)CSc1nc2ccccc2o1	1.5	-3.5	14.3	-10.2	0.1	-1.0	nt	nt	nt	nt	nt
